“And” between values parts separate entries of the source, which are not always exact repeats. Identical values can stand only once. Compounds without any hit were thinned out: in the full panel of roughly 79,000, 15% have a hit. The source holds several records for some structures; these can differ, active in one and inactive in another. The source made the active and inactive calls. Cut-off read from the data, not from the text of the source: active = growth inhibition above about 70%; inactive = the rest.
Experiments:
[1] = NCI Yeast Anticancer Drug Screen. Data for the mlh1 rad18 strain (AID 175); details: S. cerevisiae mlh1 rad18 strain growth inhibition, stronger effect = higher value
Outline: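 Cells of a genetically altered yeast strain, deficient in DNA damage repair, were treated with compound. Their growth was then compared with that of vehicle-treated cultures to give inhibition.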

[2] = NCI Yeast Anticancer Drug Screen. Data for the rad18 strain (AID 177); details: S. cerevisiae rad18 mutant growth inhibition, stronger effect = higher value
Outline: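 Compounds are applied to a repair-deficient yeast strain, and growth is compared with that of vehicle-treated cultures to give percent inhibition.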

[3] = NCI Yeast Anticancer Drug Screen. Data for the rad50EPP+ strain (AID 151);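 note: 0% = growth of vehicle-treated control cultures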; details: S. cerevisiae rad50 mutant strain, stronger effect = higher value
Outline: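 rad50EPP+ yeast treated with test compounds. Readout: growth vs vehicle control.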

[4] = NCI Yeast Anticancer Drug Screen. Data for the mgt1 strain (AID 153); details: S. cerevisiae mgt1 mutant growth inhibition, stronger effect = higher value
Outline: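 Growth inhibition relative to vehicle controls was scored for the mgt1 yeast strain after compound exposure.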

[5] = NCI Yeast Anticancer Drug Screen. Data for the rad50 strain (AID 155);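 note: 0% = growth of vehicle-only cultures of the same strain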; details: S. cerevisiae rad50 strain growth inhibition, stronger effect = higher value
Outline: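 DNA repair mutant yeast, compound exposure, growth read-out; inhibition is taken relative to vehicle.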

[6] = NCI Yeast Anticancer Drug Screen. Data for the mec2-1 strain (AID 157); details: S. cerevisiae mec2-1 strain, stronger effect = higher value
Outline: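 Growth inhibition is read against vehicle-treated controls after compound exposure of the mec2-1 yeast strain, which is defective in DNA damage repair or cell cycle control.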

[7] = NCI Yeast Anticancer Drug Screen. Data for the sgs1 mgt1 strain (AID 161);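 note: 0% = growth of cultures given vehicle only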; details: S. cerevisiae sgs1 mgt1 strain, stronger effect = higher value
Outline: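 Compounds are added to genetically altered yeast, and growth is compared with cultures given vehicle alone to give percent inhibition.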

[8] = NCI Yeast Anticancer Drug Screen. Data for the CLN2oe strain (AID 163);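 note: 0% = growth of vehicle-only control cultures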; details: S. cerevisiae CLN2oe strain, stronger effect = higher value
Outline: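 Compound-treated yeast; growth vs vehicle ctrl = % inhibition. Genetically altered strain (cell-cycle control).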

[9] = NCI Yeast Anticancer Drug Screen. Data for the cln2 rad14 strain (AID 165);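 note: 0% = growth equal to vehicle treated cultures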; details: S. cerevisiae cln2 rad14 strain, stronger effect = higher value
Outline: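 Growth inhibition, relative to vehicle-treated controls, is the read-out. The test organism is a yeast strain with defined genetic alterations, cln2 rad14.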

[10] = NCI Yeast Anticancer Drug Screen. Data for the bub3 strain (AID 167); details: S. cerevisiae bub3 mutant strain, stronger effect = higher value
Outline: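 In this screen, a yeast mutant lacking normal mitotic checkpoint function is challenged with compound. Relative growth versus vehicle gives the inhibition value.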

[11] = NCI Yeast Anticancer Drug Screen. Data for the wt2 strain (AID 169);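 note: 0% = growth of vehicle-treated yeast cultures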; details: S. cerevisiae wt2 strain growth inhibition, stronger effect = higher value
Outline: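 Compound exposure of yeast; growth compared with vehicle controls; inhibition reported.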

[12] = NCI Yeast Anticancer Drug Screen. Data for the mlh1 strain (AID 171);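 note: 0% = growth of vehicle-treated control cultures of the same strain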; details: S. cerevisiae mlh1 strain growth inhibition, stronger effect = higher value
Outline: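 Compounds are applied to a genetically altered yeast strain, and its growth is compared with that of vehicle-treated cultures to give percent inhibition.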

[13] = NCI Yeast Anticancer Drug Screen. Data for the sgs1 strain (AID 173);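 note: 0% = growth of vehicle-only control cultures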; details: S. cerevisiae sgs1 mutant, stronger effect = higher value
Outline: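 Compounds applied to genetically altered yeast; growth compared with vehicle-treated cultures to give % inhibition.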

[14] = NCI Yeast Anticancer Drug Screen. Data for the rad14 strain (AID 159);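 note: 0% = growth of vehicle-treated control cultures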; details: S. cerevisiae rad14 strain growth inhibition, stronger effect = higher value
Outline: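 DNA repair-defective yeast, compound-exposed; % growth inhibition derived by comparison with vehicle-treated controls.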

[15] = at 5.0 µM (retest, dose inferred, filed as 0.5)
[16] = at 50.0 µM (retest, dose inferred, filed as 5.0)

Measured: growth inhibition

COc1ccc(OC)c(/C=C/[N+](=O)[O-])c1
inactive: [1]; [15] -114% and 37% | [2]; at 1.2 µM 5% | [2]; at 3.7 µM 13% | [2]; at 11.0 µM 20% | [2]; at 33.0 µM 49%
-53% (inactive) and 95% (active): [1]; [16]
active: [1]; at 50.0 µM 97.9% and 99.5% | [2]; at 100.0 µM 96%

C[C@]12CCc3nonc3C1CC[C@@H]1C2CC[C@]2(C)C(=O)CCC12 (stereo partly drawn)
active: [5]; at 100.0 µM 76% | [7]; [16] 73% | [7]; at 50.0 µM 81.5% | [10]; [16] 76% | [13]; at 100.0 µM 78%
inactive: [3]; at 1.2 µM 0% | [3]; at 3.7 µM 1% | [3]; at 11.0 µM 5% | [3]; at 33.0 µM 12% | [3]; at 100.0 µM 13% | [4]; at 1.2 µM 8% | [4]; at 3.7 µM 6% | [4]; at 11.0 µM 19% | [4]; at 33.0 µM 42% | [4]; at 100.0 µM 59% | [5]; at 1.2 µM 11% | [5]; at 3.7 µM 7% | [5]; [15] 51% | [5]; at 11.0 µM 28% | [5]; at 33.0 µM 62% | [5]; [16] 68% | [5]; at 50.0 µM 68% | [6]; at 1.2 µM -1% | [6]; at 3.7 µM -3% | [6]; [15] 26% | [6]; at 11.0 µM 10% | [6]; at 33.0 µM 15% | [6]; [16] 40% | [6]; at 50.0 µM 33.2% | [6]; at 100.0 µM 36% | [7]; [15] 46% | [8]; at 1.2 µM 17% | [8]; at 3.7 µM 25% | [8]; at 11.0 µM 28% | [8]; at 33.0 µM 41% | [8]; at 100.0 µM 51% | [9]; [15] 54% | [9]; [16] 57% | [9]; at 50.0 µM 44.1% | [10]; at 1.2 µM 1% | [10]; at 3.7 µM 6% | [10]; [15] 14% | [10]; at 11.0 µM 19% | [10]; at 33.0 µM 24% | [10]; at 50.0 µM 35.8% | [10]; at 100.0 µM 49% | [11]; at 1.2 µM 5% | [11]; at 3.7 µM 6% | [11]; at 11.0 µM 1% | [11]; at 33.0 µM 14% | [11]; at 100.0 µM 39% | [12]; at 1.2 µM -4% | [12]; at 3.7 µM -3% | [12]; at 11.0 µM -1% | [12]; at 33.0 µM 19% | [12]; at 100.0 µM 50% | [13]; at 1.2 µM 13% | [13]; at 3.7 µM 21% | [13]; at 11.0 µM 31% | [13]; at 33.0 µM 50% | [1]; [15] 46% | [1]; [16] 68% | [1]; at 50.0 µM 56.9% | [2]; at 1.2 µM 14% | [2]; at 3.7 µM 12% | [2]; at 11.0 µM 19% | [2]; at 33.0 µM 28% | [2]; at 100.0 µM 62%

CCN(CC)CC(=O)O[C@]1(CC)C(=O)OCc2c1cc1n(c2=O)Cc2cc3ccccc3nc2-1
active: [5]; [15] 93% | [5]; [16] 97% | [5]; at 50.0 µM 83.2% | [6]; [16] 98% | [6]; at 50.0 µM 87% | [7]; [16] 97% | [7]; at 50.0 µM 85.1% | [9]; [16] 93% | [10]; [16] 97% | [10]; at 50.0 µM 81.5%
inactive: [6]; [15] 58% | [7]; [15] 45% | [9]; [15] 44% | [9]; at 50.0 µM 62.5% | [10]; [15] 43%

COC(COC(N)=O)C1=C(N2CC2)C(=O)C(C)=C(N2CC2)C1=O (stereo not drawn)
inactive: [5]; [15] 47% | [5]; at 50.0 µM 66.1% | [6]; [15] 39% | [7]; [15] 50% | [7]; at 50.0 µM 43.3% | [9]; [15] 40% | [9]; at 50.0 µM 50.6% | [10]; [15] 42% | [10]; at 50.0 µM 24.9%
active: [5]; [16] 98% | [6]; [16] 99% | [6]; at 50.0 µM 71.2% | [7]; [16] 99% | [9]; [16] 98% | [10]; [16] 99% | [1]; [15] 76% | [1]; [16] 97%

O=C1C2CCN(CC2)C1CN1CCOCC1 (stereo not drawn)
inactive: [5]; [15] 15% | [5]; [16] 22% | [6]; [15] 22% | [6]; [16] -8% | [7]; [15] 3% | [7]; [16] 8% | [9]; [15] 10% | [9]; [16] 11% | [9]; at 50.0 µM 19.2% | [10]; [15] -1% | [10]; [16] 2% | [1]; [15] 10% | [1]; [16] 16%
active: [5]; at 50.0 µM 88.3% | [6]; at 50.0 µM 90.8% | [7]; at 50.0 µM 87.2% | [10]; at 50.0 µM 89.1%

Cc1nc2ccccc2cc1C[N+]12CN3CN(CN(C3)C1)C2
inactive: [3]; at 1.2 µM 0% | [3]; at 3.7 µM 1% | [3]; at 11.0 µM 1% | [3]; at 33.0 µM 21% | [4]; at 1.2 µM 2% | [4]; at 3.7 µM 5% | [4]; at 11.0 µM 4% | [4]; at 33.0 µM 6% | [4]; at 100.0 µM 36% | [5]; at 1.2 µM 1% | [5]; at 3.7 µM 9% | [5]; [15] -7% | [5]; at 11.0 µM 7% | [5]; at 33.0 µM 25% | [5]; [16] 55% | [6]; at 1.2 µM 2% | [6]; at 3.7 µM 4% | [6]; [15] -2% | [6]; at 11.0 µM 5% | [6]; at 33.0 µM 10% | [6]; [16] 28% | [6]; at 50.0 µM 25.1% | [6]; at 100.0 µM 32% | [14]; at 1.2 µM -2% | [14]; at 3.7 µM 6% | [14]; at 11.0 µM 3% | [14]; at 33.0 µM 11% | [14]; at 100.0 µM 47% | [7]; [15] -6% | [7]; [16] 27% | [7]; at 50.0 µM 47.2% | [8]; at 1.2 µM 1% | [8]; at 3.7 µM 1% | [8]; at 11.0 µM 4% | [8]; at 33.0 µM 6% | [8]; at 100.0 µM 25% | [9]; [15] -30% | [9]; [16] 4% | [9]; at 50.0 µM 19.9% | [10]; at 1.2 µM 4% | [10]; at 3.7 µM 4% | [10]; [15] 6% | [10]; at 11.0 µM 1% | [10]; at 33.0 µM 2% | [10]; [16] 2% | [10]; at 50.0 µM 42% | [10]; at 100.0 µM 26% | [11]; at 1.2 µM 1% | [11]; at 3.7 µM -5% | [11]; at 11.0 µM 4% | [11]; at 33.0 µM 11% | [11]; at 100.0 µM 46% | [12]; at 1.2 µM -1% | [12]; at 3.7 µM 1% | [12]; at 11.0 µM -6% | [12]; at 33.0 µM 4% | [12]; at 100.0 µM 46% | [13]; at 1.2 µM -1% | [13]; at 3.7 µM -2% | [13]; at 11.0 µM 2% | [13]; at 33.0 µM 28% | [1]; [15] -1% | [1]; [16] 39% | [1]; at 50.0 µM 68.2% | [2]; at 1.2 µM -1% | [2]; at 3.7 µM -2% | [2]; at 11.0 µM -2% | [2]; at 33.0 µM 16%
active: [3]; at 100.0 µM 85% | [5]; at 50.0 µM 84% | [5]; at 100.0 µM 85% | [13]; at 100.0 µM 80% | [2]; at 100.0 µM 83%

— PubChem BioAssay (NCI)
